# Assay results reported in the supplement of paper PMC8728848.
# The sample as a whole holds a higher share of the strongest signals than the screen did.
# B1: LEA (Lycopersicon esculentum) (protein)
# chain: NEVFDVPMNETIGVESINASVGGYPRCGAQGDGGNCPSGMCCSVWGWCGKTYGYCAPQNCQKQCPAPYPEGRCGWQADGKSCPNGKCCSYGGWCGTTSDYCARQNCQKQCILPSPPPPPPPPPGFPRPECGLQKNGERCTKPGECCSIWGLCGATYKYCDPQHCQKQCSAPFPPGRCGWQADGRPCPTGQCCSFSGWCGTTSAHCTYPQCVSQCNDPRFPSSLNNRIQSFML
# How the values were obtained:
# Assay in all cases: glycan array binding signal (z-score within array); higher = stronger binding
# Conditions in all cases: glycan notation: IUPAC condensed, linker removed
# Fuc(a1-2)Gal(b1-4)GlcNAc = biological target: Fuc(a1-2)Gal(b1-4)GlcNAc
# In short: (§1)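 The Consortium for Functional Glycomics database supplied 3228 glycan arrays, of which those lacking an available protein sequence were dropped. The binding signal, a within-array Z-score, was averaged across arrays of the same protein sequence and across linkers. Negative scores can be read as non-binding.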
# [1] = biological target: Fuc(a1-2)Gal6S(b1-4)Glc6S
# In short: as §1
# [2] = biological target: Fuc(a1-2)Gal6S(b1-4)GlcNAc
# In short: as §1
# [3] = biological target: Fuc(a1-2)[Gal(a1-3)]Gal(b1-4)GlcNAc
# In short: as §1
# [4] = biological target: Fuc(a1-2)[Gal(a1-4)]Gal(b1-4)GalNAc
# In short: as §1
# [5] = biological target: Fuc(a1-2)[GalNAc(a1-3)]Gal(b1-3)GlcNAc
# In short: as §1
# [6] = biological target: Fuc(a1-2)[GalNAc(a1-3)]Gal(b1-4)GlcNAc
# In short: as §1
# [7] = biological target: Fuc(a1-2)[GalNAc(a1-4)]Gal(b1-4)GlcNAc
# In short: as §1
# [8] = biological target: Fuc(a1-3)[Gal(b1-4)]GlcNAc(b1-4)Gal(b1-4)[Fuc(a1-3)]GlcNAc(b1-4)Gal(b1-4)[Fuc(a1-3)]GlcNAc
# In short: as §1
# [9] = biological target: Fuc(a1-3)[Gal3S(b1-4)]GlcNAc6S
# In short: as §1
# Gal(a1-4)GlcNAc = biological target: Gal(a1-4)GlcNAc
# In short: as §1
# [10] = biological target: Gal(b1-3)GalNAc(b1-3)Gal(a1-4)Gal(b1-4)Glc
# In short: as §1
# [11] = biological target: Gal(b1-3)[Neu5Ac(a2-6)]GlcNAc(a1-4)Gal(b1-4)Glc
# In short: as §1
# [12] = biological target: Gal(b1-4)GalNAc(b1-3)[Fuc(a1-2)]Gal(b1-4)GlcNAc
# In short: as §1
# [13] = biological target: Gal(b1-4)GlcNAc(b1-6)GalNAc
# In short: as §1
# [14] = biological target: Gal3S(b1-3)[Fuc(a1-4)]GlcNAc
# In short: as §1
# Gal6S(b1-4)Glc = biological target: Gal6S(b1-4)Glc
# In short: as §1
# GalNAc(a1-3)GalNAc = biological target: GalNAc(a1-3)GalNAc
# In short: as §1
# [15] = biological target: GalNAc(b1-3)Gal(a1-4)Gal(b1-4)GlcNAc
# In short: as §1
# GlcNAc(b1-3)Gal = biological target: GlcNAc(b1-3)Gal
# In short: as §1
# [16] = biological target: GlcNAc(b1-3)Gal(b1-3)GalNAc
# In short: as §1
# [17] = biological target: GlcNAc(b1-4)Gal(b1-4)GlcNAc
# In short: as §1
# [18] = biological target: GlcNAc(b1-4)GlcNAc(b1-4)GlcNAc(b1-4)GlcNAc(b1-4)GlcNAc(b1-4)GlcNAc
# In short: as §1
# GlcNAc(b1-6)GalNAc = biological target: GlcNAc(b1-6)GalNAc
# In short: as §1
# Kdn(a2-3)Gal(b1-3)GlcNAc = biological target: Kdn(a2-3)Gal(b1-3)GlcNAc
# In short: as §1
# [19] = biological target: Man(a1-2)Man(a1-2)Man(a1-6)[Man(a1-3)]Man
# In short: as §1
# [20] = biological target: Neu5Ac(a2-3)Gal(b1-3)GalNAc
# In short: as §1
# [21] = biological target: Neu5Ac(a2-3)Gal(b1-3)GalNAc6S
# In short: as §1
# [22] = biological target: Neu5Ac(a2-3)Gal(b1-4)GlcNAc(b1-3)Gal(b1-3)GlcNAc
# In short: as §1
# [23] = biological target: Neu5Ac(a2-3)Gal(b1-4)GlcNAc(b1-3)Gal(b1-4)[Fuc(a1-3)]GlcNAc
# In short: as §1
# [24] = biological target: Neu5Ac(a2-3)[GalNAc(b1-4)]Gal(b1-4)Glc
# In short: as §1
# [25] = biological target: Neu5Ac(a2-6)Gal(b1-4)GlcNAc(b1-2)Man(a1-3)[Neu5Ac(a2-6)Gal(b1-4)GlcNAc(b1-2)Man(a1-6)]Man(b1-4)GlcNAc(b1-4)GlcNAc
# In short: as §1
# [26] = biological target: Neu5Gc(a2-3)Gal(b1-4)[Fuc(a1-4)]GlcNAc
# In short: as §1
binder,measurement,setting,value
B1,glycan array binding signal (z-score),Fuc(a1-2)Gal(b1-4)GlcNAc,1.11
same,glycan array binding signal (z-score),[1],-0.512
same,glycan array binding signal (z-score),[2],-0.55
same,glycan array binding signal (z-score),[3],2.51
same,glycan array binding signal (z-score),[4],2.53
same,glycan array binding signal (z-score),[5],-0.547
same,glycan array binding signal (z-score),[6],2.5
same,glycan array binding signal (z-score),[7],2.62
same,glycan array binding signal (z-score),[8],-0.541
same,glycan array binding signal (z-score),[9],0.546
same,glycan array binding signal (z-score),Gal(a1-4)GlcNAc,-0.545
same,glycan array binding signal (z-score),[10],-0.547
same,glycan array binding signal (z-score),[11],-0.546
same,glycan array binding signal (z-score),[12],2.17
same,glycan array binding signal (z-score),[13],0.621
same,glycan array binding signal (z-score),[14],-0.518
same,glycan array binding signal (z-score),Gal6S(b1-4)Glc,-0.518
same,glycan array binding signal (z-score),GalNAc(a1-3)GalNAc,-0.553
same,glycan array binding signal (z-score),[15],2.55
same,glycan array binding signal (z-score),GlcNAc(b1-3)Gal,-0.567
same,glycan array binding signal (z-score),[16],-0.526
same,glycan array binding signal (z-score),[17],1.96
same,glycan array binding signal (z-score),[18],2.26
same,glycan array binding signal (z-score),GlcNAc(b1-6)GalNAc,-0.545
same,glycan array binding signal (z-score),Kdn(a2-3)Gal(b1-3)GlcNAc,-0.443
same,glycan array binding signal (z-score),[19],-0.296
same,glycan array binding signal (z-score),[20],-0.56
same,glycan array binding signal (z-score),[21],-0.466
same,glycan array binding signal (z-score),[22],-0.129
same,glycan array binding signal (z-score),[23],-0.542
same,glycan array binding signal (z-score),[24],-0.536
same,glycan array binding signal (z-score),[25],-0.502
same,glycan array binding signal (z-score),[26],-0.041
